Tests used:
Experiment in all cases: log2 ratio of Biotin-Ahx-Ub-VS probe labelling (fragment/DMSO); higher = less target engagement (more negative = stronger competition), active = hit call of the paper (q ≤ 0.05, log2 ratio ≤ -1)
Conditions in all cases: compound concentration: 200 uM; treatment time: 3 h
USP19 = molecular target: T1, USP19 (UniProt O94966)
T1 sequence (whole entry): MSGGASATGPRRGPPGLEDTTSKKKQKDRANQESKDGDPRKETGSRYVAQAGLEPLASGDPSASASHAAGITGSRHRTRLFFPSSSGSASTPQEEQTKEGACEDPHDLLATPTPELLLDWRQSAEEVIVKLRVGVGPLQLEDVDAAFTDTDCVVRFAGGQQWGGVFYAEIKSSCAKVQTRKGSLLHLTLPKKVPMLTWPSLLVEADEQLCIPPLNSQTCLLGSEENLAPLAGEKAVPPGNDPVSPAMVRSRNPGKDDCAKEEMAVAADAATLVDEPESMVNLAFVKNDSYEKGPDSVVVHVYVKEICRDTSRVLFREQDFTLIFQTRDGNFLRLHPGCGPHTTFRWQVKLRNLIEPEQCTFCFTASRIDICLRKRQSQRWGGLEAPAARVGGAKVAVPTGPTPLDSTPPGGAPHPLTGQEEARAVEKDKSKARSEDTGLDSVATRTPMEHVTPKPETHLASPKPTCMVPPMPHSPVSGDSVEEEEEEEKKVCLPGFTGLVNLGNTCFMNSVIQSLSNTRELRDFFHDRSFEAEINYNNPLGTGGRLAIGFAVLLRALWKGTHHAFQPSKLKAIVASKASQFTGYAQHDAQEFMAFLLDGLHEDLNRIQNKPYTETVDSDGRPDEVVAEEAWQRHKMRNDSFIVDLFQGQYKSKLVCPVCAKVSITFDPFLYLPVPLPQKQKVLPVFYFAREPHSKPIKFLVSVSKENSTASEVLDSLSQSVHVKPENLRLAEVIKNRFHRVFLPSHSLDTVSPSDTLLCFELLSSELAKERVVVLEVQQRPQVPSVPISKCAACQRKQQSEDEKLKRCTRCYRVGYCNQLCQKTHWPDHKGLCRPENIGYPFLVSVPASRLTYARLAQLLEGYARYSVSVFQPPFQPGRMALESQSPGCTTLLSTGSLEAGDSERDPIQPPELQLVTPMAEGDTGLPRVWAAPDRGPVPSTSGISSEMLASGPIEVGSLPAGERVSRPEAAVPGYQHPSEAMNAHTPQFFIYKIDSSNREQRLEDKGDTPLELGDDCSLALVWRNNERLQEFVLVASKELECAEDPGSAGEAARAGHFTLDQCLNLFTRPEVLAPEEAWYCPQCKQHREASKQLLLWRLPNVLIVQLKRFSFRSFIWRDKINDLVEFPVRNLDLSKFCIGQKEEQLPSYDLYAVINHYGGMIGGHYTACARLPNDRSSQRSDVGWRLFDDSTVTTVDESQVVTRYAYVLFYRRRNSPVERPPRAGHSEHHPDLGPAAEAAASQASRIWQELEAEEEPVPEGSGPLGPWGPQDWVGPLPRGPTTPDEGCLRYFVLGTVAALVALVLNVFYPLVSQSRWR
How it was run: (§1)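 Labelling with Biotin-Ahx-Ub-VS (0.5 µM final, 1 h) followed a 3 h triplicate treatment of HEK293T lysate (495 µg per sample, Tris/CHAPS/IGEPAL buffer with protease inhibitors) with fragment at 200 µM or vehicle. Labelled DUBs were NeutrAvidin-enriched, digested with LysC and trypsin, and run by diaPASEF LC-MS/MS. The values, average log2 fragment/vehicle ratios by unpaired t-test, come from global-median-normalised Spectronaut label-free quantities. Proteins with ≥2 unique peptides were used.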

USP22 = molecular target: T2, USP22 (UniProt Q9UPT9)
T2 sequence (whole entry): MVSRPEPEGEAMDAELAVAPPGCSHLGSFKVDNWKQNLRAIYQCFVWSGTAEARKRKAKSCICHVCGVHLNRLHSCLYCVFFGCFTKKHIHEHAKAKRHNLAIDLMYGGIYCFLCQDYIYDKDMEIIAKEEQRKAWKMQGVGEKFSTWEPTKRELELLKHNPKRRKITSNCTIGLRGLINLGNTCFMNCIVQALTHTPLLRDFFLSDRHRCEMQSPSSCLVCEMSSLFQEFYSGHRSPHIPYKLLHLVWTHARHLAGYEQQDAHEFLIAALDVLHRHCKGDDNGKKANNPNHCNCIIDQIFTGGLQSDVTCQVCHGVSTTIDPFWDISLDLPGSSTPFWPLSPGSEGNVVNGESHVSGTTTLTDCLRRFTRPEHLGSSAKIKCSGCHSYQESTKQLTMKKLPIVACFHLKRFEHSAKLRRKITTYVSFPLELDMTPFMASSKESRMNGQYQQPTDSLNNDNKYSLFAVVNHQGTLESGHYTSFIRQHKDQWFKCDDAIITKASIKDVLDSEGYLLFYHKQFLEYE
How it was run: as §1

USP24 = USP24 (UniProt Q9UPU5)
How it was run: as §1

USP25 = molecular target: T3, USP25 (UniProt Q9UHP3)
T3 sequence (whole entry): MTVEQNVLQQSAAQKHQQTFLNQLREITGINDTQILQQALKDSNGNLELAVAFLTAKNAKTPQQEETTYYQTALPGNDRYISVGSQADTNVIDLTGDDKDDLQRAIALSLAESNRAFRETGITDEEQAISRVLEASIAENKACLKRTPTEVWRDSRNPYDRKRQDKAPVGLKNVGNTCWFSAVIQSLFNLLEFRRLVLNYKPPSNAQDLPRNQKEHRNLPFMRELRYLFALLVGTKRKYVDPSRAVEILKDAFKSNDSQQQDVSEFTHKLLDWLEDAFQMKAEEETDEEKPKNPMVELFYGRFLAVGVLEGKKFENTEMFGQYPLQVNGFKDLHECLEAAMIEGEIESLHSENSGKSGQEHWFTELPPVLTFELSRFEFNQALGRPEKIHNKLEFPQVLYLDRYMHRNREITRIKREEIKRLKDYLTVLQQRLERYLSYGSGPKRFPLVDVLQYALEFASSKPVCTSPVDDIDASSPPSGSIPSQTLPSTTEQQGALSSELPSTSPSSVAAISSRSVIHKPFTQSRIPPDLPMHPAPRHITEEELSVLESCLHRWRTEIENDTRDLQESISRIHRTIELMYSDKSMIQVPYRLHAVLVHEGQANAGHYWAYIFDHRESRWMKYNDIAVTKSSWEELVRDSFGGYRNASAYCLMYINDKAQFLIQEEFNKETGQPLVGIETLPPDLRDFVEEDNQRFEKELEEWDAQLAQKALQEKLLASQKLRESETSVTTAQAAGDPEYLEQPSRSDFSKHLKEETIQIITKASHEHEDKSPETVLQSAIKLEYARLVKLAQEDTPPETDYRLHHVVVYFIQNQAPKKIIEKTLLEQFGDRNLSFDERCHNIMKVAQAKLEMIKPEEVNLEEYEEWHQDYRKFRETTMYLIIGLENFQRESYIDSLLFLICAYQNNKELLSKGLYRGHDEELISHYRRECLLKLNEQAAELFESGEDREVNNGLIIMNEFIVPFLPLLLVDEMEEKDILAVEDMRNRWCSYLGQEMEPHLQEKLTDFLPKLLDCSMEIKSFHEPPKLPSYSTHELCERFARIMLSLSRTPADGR
How it was run: as §1

USP28 = molecular target: T4, USP28 (UniProt Q96RU2)
T4 sequence (whole entry): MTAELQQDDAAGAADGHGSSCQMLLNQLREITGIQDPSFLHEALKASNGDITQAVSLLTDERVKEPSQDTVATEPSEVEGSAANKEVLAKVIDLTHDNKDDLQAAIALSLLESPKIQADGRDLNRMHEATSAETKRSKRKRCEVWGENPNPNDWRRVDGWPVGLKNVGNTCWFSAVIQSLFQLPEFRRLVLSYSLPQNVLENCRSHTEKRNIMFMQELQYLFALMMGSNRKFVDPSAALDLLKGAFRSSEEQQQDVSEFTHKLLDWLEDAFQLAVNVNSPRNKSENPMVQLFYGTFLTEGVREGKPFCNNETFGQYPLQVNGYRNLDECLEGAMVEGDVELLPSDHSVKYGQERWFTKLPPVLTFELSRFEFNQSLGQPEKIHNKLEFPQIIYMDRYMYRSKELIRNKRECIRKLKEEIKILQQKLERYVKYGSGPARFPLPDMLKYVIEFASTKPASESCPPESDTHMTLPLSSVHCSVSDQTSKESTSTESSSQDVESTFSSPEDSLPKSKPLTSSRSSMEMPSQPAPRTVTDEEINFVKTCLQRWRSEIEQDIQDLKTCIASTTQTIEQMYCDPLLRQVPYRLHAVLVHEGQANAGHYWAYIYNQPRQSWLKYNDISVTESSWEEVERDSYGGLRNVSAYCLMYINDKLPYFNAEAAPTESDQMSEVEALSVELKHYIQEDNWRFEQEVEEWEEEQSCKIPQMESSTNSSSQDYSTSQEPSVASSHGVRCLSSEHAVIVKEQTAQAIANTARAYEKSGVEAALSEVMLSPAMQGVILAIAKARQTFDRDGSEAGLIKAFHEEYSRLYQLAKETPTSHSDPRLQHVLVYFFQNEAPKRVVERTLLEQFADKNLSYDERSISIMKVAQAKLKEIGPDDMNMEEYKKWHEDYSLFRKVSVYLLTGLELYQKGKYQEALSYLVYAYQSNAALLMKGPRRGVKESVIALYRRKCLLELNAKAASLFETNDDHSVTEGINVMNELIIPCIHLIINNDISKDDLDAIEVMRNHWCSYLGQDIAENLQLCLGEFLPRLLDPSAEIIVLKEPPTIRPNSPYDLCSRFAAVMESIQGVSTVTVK
How it was run: as §1

Measured: log2 ratio of Biotin-Ahx-Ub-VS probe labelling

Chain of USP24 (Q9UPU5 whole entry): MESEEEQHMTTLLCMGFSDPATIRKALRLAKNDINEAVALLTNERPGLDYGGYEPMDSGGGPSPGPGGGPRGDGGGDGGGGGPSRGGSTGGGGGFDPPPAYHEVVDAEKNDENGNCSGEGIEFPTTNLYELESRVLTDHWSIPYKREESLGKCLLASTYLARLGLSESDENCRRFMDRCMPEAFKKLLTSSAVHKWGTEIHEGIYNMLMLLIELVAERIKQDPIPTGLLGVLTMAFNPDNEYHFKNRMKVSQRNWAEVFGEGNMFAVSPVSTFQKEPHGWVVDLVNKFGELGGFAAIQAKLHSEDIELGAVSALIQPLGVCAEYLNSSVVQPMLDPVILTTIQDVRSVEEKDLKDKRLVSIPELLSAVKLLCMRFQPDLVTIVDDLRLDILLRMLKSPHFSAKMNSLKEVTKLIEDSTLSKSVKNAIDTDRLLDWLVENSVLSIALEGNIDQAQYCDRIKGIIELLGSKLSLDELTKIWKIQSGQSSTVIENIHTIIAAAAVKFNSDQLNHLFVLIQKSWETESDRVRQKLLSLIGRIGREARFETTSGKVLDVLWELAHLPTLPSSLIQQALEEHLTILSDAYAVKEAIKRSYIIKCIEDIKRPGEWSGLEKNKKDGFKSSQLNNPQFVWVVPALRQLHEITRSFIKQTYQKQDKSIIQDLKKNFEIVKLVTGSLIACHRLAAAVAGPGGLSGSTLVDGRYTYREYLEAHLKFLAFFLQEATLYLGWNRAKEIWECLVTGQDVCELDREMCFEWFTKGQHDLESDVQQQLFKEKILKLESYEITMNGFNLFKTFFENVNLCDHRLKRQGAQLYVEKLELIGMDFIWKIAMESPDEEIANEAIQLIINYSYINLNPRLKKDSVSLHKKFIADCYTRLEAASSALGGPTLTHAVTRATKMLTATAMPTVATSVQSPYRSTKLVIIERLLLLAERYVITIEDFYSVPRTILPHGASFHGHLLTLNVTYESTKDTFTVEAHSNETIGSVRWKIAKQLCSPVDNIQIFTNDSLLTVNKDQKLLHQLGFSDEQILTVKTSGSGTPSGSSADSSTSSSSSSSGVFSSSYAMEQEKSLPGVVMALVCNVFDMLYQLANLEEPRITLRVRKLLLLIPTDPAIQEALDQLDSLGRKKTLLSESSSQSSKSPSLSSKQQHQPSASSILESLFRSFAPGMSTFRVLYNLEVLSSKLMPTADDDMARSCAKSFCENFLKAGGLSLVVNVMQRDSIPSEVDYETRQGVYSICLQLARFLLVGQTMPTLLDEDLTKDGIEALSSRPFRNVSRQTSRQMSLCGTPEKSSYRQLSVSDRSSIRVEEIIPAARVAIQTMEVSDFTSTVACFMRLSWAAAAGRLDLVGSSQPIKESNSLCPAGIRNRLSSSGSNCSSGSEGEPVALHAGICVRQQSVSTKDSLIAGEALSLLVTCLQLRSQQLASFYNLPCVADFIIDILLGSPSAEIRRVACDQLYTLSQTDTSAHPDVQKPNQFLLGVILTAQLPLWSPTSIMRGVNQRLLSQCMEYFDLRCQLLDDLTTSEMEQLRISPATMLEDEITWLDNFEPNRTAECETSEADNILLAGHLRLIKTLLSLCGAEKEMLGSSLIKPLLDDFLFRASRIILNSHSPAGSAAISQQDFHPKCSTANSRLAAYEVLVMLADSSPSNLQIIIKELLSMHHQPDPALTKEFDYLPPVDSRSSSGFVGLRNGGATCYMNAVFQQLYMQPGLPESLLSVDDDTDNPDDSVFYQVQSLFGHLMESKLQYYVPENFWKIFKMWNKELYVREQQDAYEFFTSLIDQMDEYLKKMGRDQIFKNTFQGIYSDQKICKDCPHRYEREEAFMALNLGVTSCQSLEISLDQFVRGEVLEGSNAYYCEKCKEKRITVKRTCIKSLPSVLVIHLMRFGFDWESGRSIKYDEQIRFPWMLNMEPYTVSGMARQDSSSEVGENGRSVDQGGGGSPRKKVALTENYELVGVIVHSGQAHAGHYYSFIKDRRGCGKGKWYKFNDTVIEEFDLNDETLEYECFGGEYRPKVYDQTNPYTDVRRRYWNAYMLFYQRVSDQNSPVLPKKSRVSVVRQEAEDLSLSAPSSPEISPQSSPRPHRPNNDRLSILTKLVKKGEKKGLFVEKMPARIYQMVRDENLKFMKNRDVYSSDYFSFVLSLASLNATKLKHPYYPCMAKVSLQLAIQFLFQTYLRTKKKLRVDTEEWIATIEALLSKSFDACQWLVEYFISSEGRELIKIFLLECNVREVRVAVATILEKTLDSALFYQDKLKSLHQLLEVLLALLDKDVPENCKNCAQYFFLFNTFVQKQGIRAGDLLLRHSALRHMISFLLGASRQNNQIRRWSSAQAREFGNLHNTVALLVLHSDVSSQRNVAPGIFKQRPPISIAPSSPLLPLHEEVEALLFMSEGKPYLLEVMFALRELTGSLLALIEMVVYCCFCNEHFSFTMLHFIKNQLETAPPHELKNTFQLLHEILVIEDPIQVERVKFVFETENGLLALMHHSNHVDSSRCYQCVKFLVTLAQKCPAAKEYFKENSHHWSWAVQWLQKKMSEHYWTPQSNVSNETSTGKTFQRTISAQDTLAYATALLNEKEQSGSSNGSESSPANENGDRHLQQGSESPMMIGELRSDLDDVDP

Cc1ccccc1C1(CNC(=O)CCl)CCOCC1
inactive: USP19 -0.115 | USP22 -0.0958 | USP24 -0.178 | USP25 -0.264 | USP28 -0.284

Reference: the supplement of paper PMC11732987, “Enantioselective OTUD7B fragment discovery through chemoproteomics screening and high-throughput optimisation” (Communications Chemistry, 2025)
